Experimental data: PubChem BioAssay (NCI)
The panel holds about 79,000 compounds, 15% with a hit somewhere; the sample as a whole holds those more often. The source made the active and inactive calls. Rule as the data show it: active = growth inhibition above about 70%; inactive = the rest.

Assays:
[1] = NCI Yeast Anticancer Drug Screen. Data for the rad14 strain (AID 159);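 also: 0% = growth of vehicle-treated control cultures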; settings: S. cerevisiae rad14 strain growth inhibition, active compounds read high
In short: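 A mutant yeast strain defective in DNA damage repair is treated with compound; inhibition of its growth is scored against untreated, vehicle-exposed cultures.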

[2] = NCI Yeast Anticancer Drug Screen. Data for the sgs1 mgt1 strain (AID 161);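 also: 0% = growth of cultures given vehicle only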; settings: S. cerevisiae sgs1 mgt1 strain, active compounds read high
In short: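 Genetically altered yeast, compound exposure, growth inhibition relative to vehicle.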

[3] = NCI Yeast Anticancer Drug Screen. Data for the CLN2oe strain (AID 163);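 also: 0% = growth of vehicle-only control cultures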; settings: S. cerevisiae CLN2oe strain, active compounds read high
In short: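 Here, growth inhibition in a cell-cycle-altered yeast strain after compound exposure was quantified against vehicle control growth.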

[4] = NCI Yeast Anticancer Drug Screen. Data for the cln2 rad14 strain (AID 165);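 also: 0% = growth equal to vehicle treated cultures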; settings: S. cerevisiae cln2 rad14 strain, active compounds read high
In short: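 Growth of compound-exposed yeast (cln2 rad14 genotype) measured and expressed as inhibition relative to vehicle.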

[5] = NCI Yeast Anticancer Drug Screen. Data for the bub3 strain (AID 167); settings: S. cerevisiae bub3 mutant strain, active compounds read high
In short: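 Steps: expose the mutant yeast strain to compound; grow alongside vehicle-treated cultures; measure growth; express inhibition against the vehicle cultures.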

[6] = NCI Yeast Anticancer Drug Screen. Data for the mlh1 strain (AID 171);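 also: 0% = growth of vehicle-treated control cultures of the same strain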; settings: S. cerevisiae mlh1 strain growth inhibition, active compounds read high
In short: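 Here the genetically defined yeast mutant is grown with each compound, and the extent to which its growth falls below that of vehicle-exposed cells is reported.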

[7] = NCI Yeast Anticancer Drug Screen. Data for the sgs1 strain (AID 173);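 also: 0% = growth of vehicle-only control cultures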; settings: S. cerevisiae sgs1 mutant, active compounds read high
In short: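 Relative growth inhibition, referenced to vehicle, was determined in a yeast strain with a defined alteration affecting DNA damage repair or cell cycle control after compound exposure.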

[8] = NCI Yeast Anticancer Drug Screen. Data for the mlh1 rad18 strain (AID 175); settings: S. cerevisiae mlh1 rad18 strain growth inhibition, active compounds read high
In short: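 In this whole-cell yeast screen, a strain with altered DNA damage repair is challenged with compound, and its growth is measured against matched vehicle-treated controls.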

[9] = NCI Yeast Anticancer Drug Screen. Data for the wt1 strain (AID 149);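 also: 0% = growth of vehicle-treated wt1 cultures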; settings: S. cerevisiae wt1 strain (SPY 50644) growth inhibition, active compounds read high
In short: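 Compounds are added to wt1 yeast cultures. Growth is then measured. Inhibition is expressed relative to vehicle-treated controls.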

[10] = NCI Yeast Anticancer Drug Screen. Data for the rad50EPP+ strain (AID 151);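 also: 0% = growth of vehicle-treated control cultures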; settings: S. cerevisiae rad50 mutant strain, active compounds read high
In short: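 One strain with a rad50 alteration (rad50EPP+) was compound-treated, its growth then compared to that of vehicle controls.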

[11] = NCI Yeast Anticancer Drug Screen. Data for the rad50 strain (AID 155);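 also: 0% = growth of vehicle-only cultures of the same strain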; settings: S. cerevisiae rad50 strain growth inhibition, active compounds read high
In short: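 Inhibition values express reduced yeast growth in compound-treated cultures relative to vehicle-treated controls.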

[12] = NCI Yeast Anticancer Drug Screen. Data for the mec2-1 strain (AID 157); settings: S. cerevisiae mec2-1 strain, active compounds read high
In short: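 Test agents were screened against the mec2-1 yeast strain, with defined DNA repair or cell cycle alteration. Growth was scored as inhibition against vehicle-only controls.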

[13] = NCI Yeast Anticancer Drug Screen. Data for the wt2 strain (AID 169);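 also: 0% = growth of vehicle-treated yeast cultures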; settings: S. cerevisiae wt2 strain growth inhibition, active compounds read high
In short: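 Genetically defined yeast strains from a DNA-repair/cell-cycle panel were used. Compound-exposed yeast growth was measured, and the inhibition was calculated relative to vehicle treatment.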

[14] = NCI Yeast Anticancer Drug Screen. Data for the rad18 strain (AID 177); settings: S. cerevisiae rad18 mutant growth inhibition, active compounds read high
In short: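 Screen uses a yeast strain with a defined lesion in DNA damage repair; compound effect is read as loss of growth compared to untreated vehicle cultures.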

[15] = at 5.0 µM (retest, dose inferred, filed as 0.5)
[16] = at 50.0 µM (retest, dose inferred, filed as 5.0)

Measured: growth inhibition

COc1cc(/C=C/c2sc3ccccc3[n+]2C)ccc1N(C)C
inactive: [2]; [15] 2% | [2]; [16] 7% | [3]; at 1.2 µM -5% | [3]; at 3.7 µM -2% | [3]; at 11.0 µM -2% | [3]; at 33.0 µM 50% | [4]; [15] -2% | [4]; [16] -1% | [4]; at 50.0 µM 33.6% | [5]; at 1.2 µM -2% | [5]; at 3.7 µM 1% | [5]; [15] 3% | [5]; at 11.0 µM -2% | [5]; at 33.0 µM 68% | [5]; at 50.0 µM 64.5% | [6]; at 1.2 µM 0% | [6]; at 3.7 µM -4% | [6]; at 11.0 µM -3% | [7]; at 1.2 µM 0% | [7]; at 3.7 µM 0% | [7]; at 11.0 µM -1% | [8]; [15] -11% | [8]; [16] -6%
active: [1]; at 100.0 µM 99% | [2]; at 50.0 µM 93.5% | [3]; at 100.0 µM 96% | [5]; [16] 85% | [5]; at 100.0 µM 97% | [6]; at 33.0 µM 71% | [6]; at 100.0 µM 98% | [7]; at 33.0 µM 82% | [7]; at 100.0 µM 97% | [8]; at 50.0 µM 92.5%

O=C(Nc1cccc(C(F)(F)F)c1)Oc1ccc(Cl)cc1C(=O)c1ccccc1
inactive: [9]; at 1.2 µM 18% | [9]; at 3.7 µM 13% | [10]; at 1.2 µM 26% | [10]; at 3.7 µM 7% | [10]; at 11.0 µM 34% | [10]; at 33.0 µM 41% | [11]; at 1.2 µM 22% | [11]; at 3.7 µM 17% | [12]; at 1.2 µM 19% | [12]; at 3.7 µM 42% | [1]; at 1.2 µM -3% | [1]; at 3.7 µM -2% | [1]; at 11.0 µM 51% | [1]; at 33.0 µM 64% | [2]; [15] -34% | [3]; at 1.2 µM 24% | [3]; at 3.7 µM 15% | [4]; [15] 31% | [5]; at 1.2 µM 10% | [5]; at 3.7 µM 24% | [5]; [15] 15% | [13]; at 1.2 µM 15% | [13]; at 3.7 µM 6% | [6]; at 1.2 µM 9% | [6]; at 3.7 µM 8% | [7]; at 1.2 µM 24% | [7]; at 3.7 µM 30% | [14]; at 1.2 µM 6% | [14]; at 3.7 µM 21%
active: [9]; at 11.0 µM 76% | [9]; at 33.0 µM 80% | [9]; at 100.0 µM 97% | [10]; at 100.0 µM 96% | [11]; [15] 99% | [11]; at 11.0 µM 90% | [11]; at 33.0 µM 82% | [11]; [16] 97% | [11]; at 50.0 µM 90.4% | [11]; at 100.0 µM 98% | [12]; [15] 100% | [12]; at 11.0 µM 88% | [12]; at 33.0 µM 97% | [12]; [16] 89% | [12]; at 50.0 µM 92.9% | [12]; at 100.0 µM 97% | [1]; at 100.0 µM 97% | [2]; [16] 98% | [2]; at 50.0 µM 92.9% | [3]; at 11.0 µM 74% | [3]; at 33.0 µM 85% | [3]; at 100.0 µM 97% | [4]; [16] 98% | [4]; at 50.0 µM 93% | [5]; at 11.0 µM 83% | [5]; at 33.0 µM 91% | [5]; [16] 96% | [5]; at 50.0 µM 91% | [5]; at 100.0 µM 97% | [13]; at 11.0 µM 91% | [13]; at 33.0 µM 77% | [13]; at 100.0 µM 98% | [6]; at 11.0 µM 88% | [6]; at 33.0 µM 70% | [6]; at 100.0 µM 97% | [7]; at 11.0 µM 82% | [7]; at 33.0 µM 91% | [7]; at 100.0 µM 97% | [8]; [15] 100% | [8]; [16] 93% | [8]; at 50.0 µM 91.2% | [14]; at 11.0 µM 91% | [14]; at 33.0 µM 86% | [14]; at 100.0 µM 98%
